# Measurements: PMC11024108
# Key:
# [1] = target: Cell adhesion molecule 3 (UniProt Q99N28); assay: cross-link between two proteins; cross-linking mass spectrometry
# [2] = target: Cell cycle control protein 50A (UniProt Q8VEK0); assay: as above
# [3] = target: Clathrin heavy chain 1 (UniProt Q68FD5); assay: as above
# [4] = target: Clathrin light chain B (UniProt Q6IRU5); assay: as above
# [5] = target: Cofilin-1 (UniProt P23528); assay: as above
# [6] = target: Complement C1q subcomponent subunit C (UniProt Q02105); assay: as above
# [7] = target: Cytochrome c (UniProt P99999); assay: as above
# [8] = target: Cytochrome c oxidase assembly factor 3 homolog, mitochondrial (UniProt Q9Y2R0); assay: as above
# [9] = target: Cytoplasmic FMR1-interacting protein 2 (UniProt Q5SQX6); assay: as above
# [10] = target: Cytoplasmic dynein 1 heavy chain 1 (UniProt Q9JHU4); assay: as above
# Chain of Cytoplasmic dynein 1 heavy chain 1 (Q9JHU4 whole entry): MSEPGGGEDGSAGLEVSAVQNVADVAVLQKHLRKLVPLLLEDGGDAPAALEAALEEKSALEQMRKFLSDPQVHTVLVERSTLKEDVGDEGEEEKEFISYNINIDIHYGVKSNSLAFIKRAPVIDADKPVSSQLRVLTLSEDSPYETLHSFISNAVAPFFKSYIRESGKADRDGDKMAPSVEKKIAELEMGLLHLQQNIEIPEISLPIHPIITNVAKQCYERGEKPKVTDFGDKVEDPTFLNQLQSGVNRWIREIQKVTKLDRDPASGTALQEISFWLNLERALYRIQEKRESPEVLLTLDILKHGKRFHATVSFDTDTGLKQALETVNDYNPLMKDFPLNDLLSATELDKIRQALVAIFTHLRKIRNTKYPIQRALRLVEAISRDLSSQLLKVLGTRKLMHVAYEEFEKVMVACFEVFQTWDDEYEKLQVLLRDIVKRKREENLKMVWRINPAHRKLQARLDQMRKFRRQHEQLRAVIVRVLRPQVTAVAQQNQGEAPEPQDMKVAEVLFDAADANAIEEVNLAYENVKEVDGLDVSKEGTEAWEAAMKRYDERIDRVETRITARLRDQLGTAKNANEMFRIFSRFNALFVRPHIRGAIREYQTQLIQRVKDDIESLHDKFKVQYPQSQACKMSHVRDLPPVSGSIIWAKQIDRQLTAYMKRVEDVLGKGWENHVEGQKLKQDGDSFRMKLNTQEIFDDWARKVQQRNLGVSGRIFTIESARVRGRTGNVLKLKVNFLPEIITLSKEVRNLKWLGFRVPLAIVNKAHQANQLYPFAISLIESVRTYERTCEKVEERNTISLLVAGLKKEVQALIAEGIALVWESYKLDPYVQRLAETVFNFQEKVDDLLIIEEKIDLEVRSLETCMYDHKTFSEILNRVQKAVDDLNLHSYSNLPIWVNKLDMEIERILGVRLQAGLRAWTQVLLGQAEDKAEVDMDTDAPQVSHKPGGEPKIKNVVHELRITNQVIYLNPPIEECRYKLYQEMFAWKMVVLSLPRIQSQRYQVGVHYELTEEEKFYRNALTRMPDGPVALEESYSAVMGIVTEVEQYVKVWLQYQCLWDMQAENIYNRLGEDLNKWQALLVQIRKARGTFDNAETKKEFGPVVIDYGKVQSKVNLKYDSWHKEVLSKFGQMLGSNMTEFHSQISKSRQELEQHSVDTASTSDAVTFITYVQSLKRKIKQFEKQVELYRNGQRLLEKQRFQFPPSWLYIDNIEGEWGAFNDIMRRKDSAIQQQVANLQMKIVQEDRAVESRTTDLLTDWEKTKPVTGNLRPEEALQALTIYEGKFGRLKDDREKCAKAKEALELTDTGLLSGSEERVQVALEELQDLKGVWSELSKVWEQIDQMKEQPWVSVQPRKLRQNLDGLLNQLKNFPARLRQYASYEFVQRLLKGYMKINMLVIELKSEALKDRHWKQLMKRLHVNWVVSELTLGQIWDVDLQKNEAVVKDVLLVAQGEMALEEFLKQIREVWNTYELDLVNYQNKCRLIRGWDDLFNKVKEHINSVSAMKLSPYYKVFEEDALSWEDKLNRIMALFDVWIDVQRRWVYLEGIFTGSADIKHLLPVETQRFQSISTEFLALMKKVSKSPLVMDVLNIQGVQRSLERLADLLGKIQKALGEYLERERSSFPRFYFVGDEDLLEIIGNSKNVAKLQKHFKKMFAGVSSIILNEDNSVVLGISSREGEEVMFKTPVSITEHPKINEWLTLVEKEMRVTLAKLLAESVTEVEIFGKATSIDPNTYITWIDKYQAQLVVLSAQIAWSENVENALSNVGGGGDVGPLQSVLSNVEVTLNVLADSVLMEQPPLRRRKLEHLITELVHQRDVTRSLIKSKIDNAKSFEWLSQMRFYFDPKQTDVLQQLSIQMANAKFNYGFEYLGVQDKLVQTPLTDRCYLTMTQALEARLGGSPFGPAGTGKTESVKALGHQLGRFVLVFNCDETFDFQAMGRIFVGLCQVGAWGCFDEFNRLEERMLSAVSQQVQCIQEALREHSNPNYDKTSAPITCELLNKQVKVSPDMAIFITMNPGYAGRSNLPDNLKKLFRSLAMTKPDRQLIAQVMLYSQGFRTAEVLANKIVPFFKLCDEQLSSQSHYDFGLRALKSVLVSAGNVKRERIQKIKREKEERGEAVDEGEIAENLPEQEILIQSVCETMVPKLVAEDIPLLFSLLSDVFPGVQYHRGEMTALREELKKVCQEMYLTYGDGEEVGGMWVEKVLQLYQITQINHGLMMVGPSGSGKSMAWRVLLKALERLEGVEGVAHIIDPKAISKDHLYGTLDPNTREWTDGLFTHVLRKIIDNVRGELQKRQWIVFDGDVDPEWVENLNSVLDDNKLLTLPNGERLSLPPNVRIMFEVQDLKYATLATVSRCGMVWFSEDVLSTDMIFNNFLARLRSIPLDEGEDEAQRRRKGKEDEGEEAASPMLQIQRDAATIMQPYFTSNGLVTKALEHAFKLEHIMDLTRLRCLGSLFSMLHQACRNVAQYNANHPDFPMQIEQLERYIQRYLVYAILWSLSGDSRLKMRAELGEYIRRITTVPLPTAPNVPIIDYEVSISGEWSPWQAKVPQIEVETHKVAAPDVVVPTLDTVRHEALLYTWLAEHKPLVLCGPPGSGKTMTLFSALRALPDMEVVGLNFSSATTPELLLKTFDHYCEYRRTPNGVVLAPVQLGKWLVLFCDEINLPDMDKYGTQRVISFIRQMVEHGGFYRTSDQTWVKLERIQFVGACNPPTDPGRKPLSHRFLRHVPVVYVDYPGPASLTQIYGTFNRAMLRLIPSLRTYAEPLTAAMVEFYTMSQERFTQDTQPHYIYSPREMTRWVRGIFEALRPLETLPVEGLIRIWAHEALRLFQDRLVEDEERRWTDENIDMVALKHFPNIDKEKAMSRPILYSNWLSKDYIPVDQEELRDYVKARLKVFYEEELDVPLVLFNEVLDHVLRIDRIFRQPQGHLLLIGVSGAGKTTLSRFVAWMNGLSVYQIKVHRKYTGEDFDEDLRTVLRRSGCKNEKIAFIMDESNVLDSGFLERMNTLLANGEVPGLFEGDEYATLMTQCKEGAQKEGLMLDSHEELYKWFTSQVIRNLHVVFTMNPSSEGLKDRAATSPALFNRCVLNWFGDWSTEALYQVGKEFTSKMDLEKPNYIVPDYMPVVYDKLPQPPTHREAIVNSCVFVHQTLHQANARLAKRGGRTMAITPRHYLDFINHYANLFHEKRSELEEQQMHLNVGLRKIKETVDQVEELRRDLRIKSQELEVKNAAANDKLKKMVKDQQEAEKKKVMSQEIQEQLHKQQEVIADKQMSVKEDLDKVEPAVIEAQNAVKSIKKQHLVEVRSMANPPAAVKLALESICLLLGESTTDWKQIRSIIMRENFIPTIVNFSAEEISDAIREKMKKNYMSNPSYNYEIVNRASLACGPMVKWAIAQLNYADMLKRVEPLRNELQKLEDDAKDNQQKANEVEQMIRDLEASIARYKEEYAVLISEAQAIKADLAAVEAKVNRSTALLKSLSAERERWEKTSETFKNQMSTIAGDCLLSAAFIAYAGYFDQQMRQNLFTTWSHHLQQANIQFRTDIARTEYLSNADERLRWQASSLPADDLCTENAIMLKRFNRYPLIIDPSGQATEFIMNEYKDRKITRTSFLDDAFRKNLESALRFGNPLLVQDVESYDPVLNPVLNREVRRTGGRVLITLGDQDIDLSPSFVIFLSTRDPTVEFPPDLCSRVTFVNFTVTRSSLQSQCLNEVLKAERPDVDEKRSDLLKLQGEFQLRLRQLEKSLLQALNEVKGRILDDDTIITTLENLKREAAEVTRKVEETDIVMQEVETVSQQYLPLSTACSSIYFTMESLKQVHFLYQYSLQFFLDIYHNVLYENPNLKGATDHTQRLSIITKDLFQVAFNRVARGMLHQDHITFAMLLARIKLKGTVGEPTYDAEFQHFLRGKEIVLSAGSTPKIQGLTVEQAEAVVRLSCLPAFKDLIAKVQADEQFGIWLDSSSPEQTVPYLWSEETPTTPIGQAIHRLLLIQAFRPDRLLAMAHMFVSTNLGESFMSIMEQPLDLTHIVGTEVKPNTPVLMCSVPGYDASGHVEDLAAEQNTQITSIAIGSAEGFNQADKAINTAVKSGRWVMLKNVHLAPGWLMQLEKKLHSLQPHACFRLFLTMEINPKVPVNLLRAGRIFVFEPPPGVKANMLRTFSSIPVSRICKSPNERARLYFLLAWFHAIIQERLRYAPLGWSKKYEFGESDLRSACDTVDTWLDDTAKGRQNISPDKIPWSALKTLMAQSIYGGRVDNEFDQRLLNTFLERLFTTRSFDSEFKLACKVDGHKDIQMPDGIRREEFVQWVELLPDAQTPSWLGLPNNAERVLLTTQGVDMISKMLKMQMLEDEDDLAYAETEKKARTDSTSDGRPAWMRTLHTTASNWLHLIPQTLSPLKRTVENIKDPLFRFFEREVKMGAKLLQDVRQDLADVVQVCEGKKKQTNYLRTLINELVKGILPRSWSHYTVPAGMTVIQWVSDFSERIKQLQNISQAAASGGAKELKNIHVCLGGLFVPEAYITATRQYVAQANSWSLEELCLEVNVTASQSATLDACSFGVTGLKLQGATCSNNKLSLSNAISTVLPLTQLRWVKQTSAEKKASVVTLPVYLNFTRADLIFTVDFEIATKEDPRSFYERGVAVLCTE
# [11] = target: Delta-1-pyrroline-5-carboxylate synthase (UniProt P54886); assay: as above
# [12] = target: Prohibitin-2 (UniProt Q99623); assay: as above
# [13] = target: Scaffold attachment factor B1 (UniProt Q15424); assay: as above
# [14] = target: Trifunctional enzyme subunit alpha, mitochondrial (UniProt P40939); assay: as above
# [15] = target: Dihydrolipoyl dehydrogenase, mitochondrial (UniProt P09622); assay: as above
# [16] = target: Malate dehydrogenase, mitochondrial (UniProt P40926); assay: as above
# [17] = target: Disintegrin and metalloproteinase domain-containing protein 22 (UniProt Q9R1V6); assay: as above
# [18] = target: Disintegrin and metalloproteinase domain-containing protein 23 (UniProt Q9R1V7); assay: as above
# [19] = target: DnaJ homolog subfamily A member 1 (UniProt P63037); assay: as above
# [20] = target: Vesicle-associated membrane protein 1 (UniProt Q62442); assay: as above
# [21] = target: DnaJ homolog subfamily C member 5 (UniProt Q9H3Z4); assay: as above
# [22] = target: Dolichyl-diphosphooligosaccharide--protein glycosyltransferase subunit 1 (UniProt P04843); assay: as above
# [23] = target: Vesicle-associated membrane protein-associated protein A (UniProt Q9P0L0); assay: as above
# [24] = target: Dynactin subunit 2 (UniProt Q99KJ8); assay: as above
# [25] = target: Dynactin subunit 3 (UniProt Q9Z0Y1); assay: as above
# [26] = target: Dynamin-3 (UniProt Q8BZ98); assay: as above
# [27] = target: Dynein light chain 2, cytoplasmic (UniProt Q9D0M5); assay: as above
# [28] = target: Protein piccolo (UniProt Q9QYX7); assay: as above
# [29] = target: EH domain-containing protein 1 (UniProt Q9WVK4); assay: as above
# [30] = target: ER membrane protein complex subunit 2 (UniProt Q9CRD2); assay: as above
# [31] = target: ERO1-like protein alpha (UniProt Q96HE7); assay: as above
# [32] = target: Elongation factor 1-alpha 2 (UniProt P62631); assay: as above
# [33] = target: Epidermal growth factor receptor substrate 15-like 1 (UniProt Q9UBC2); assay: as above
# [34] = target: Erlin-1 (UniProt Q91X78); assay: as above
# [35] = target: Eukaryotic translation initiation factor 2 subunit 3, X-linked (UniProt Q9Z0N1); assay: as above
# [36] = target: Eukaryotic translation initiation factor 3 subunit B (UniProt Q8JZQ9); assay: as above
# [37] = target: Flotillin-1 (UniProt O75955); assay: as above
# [38] = target: Flotillin-2 (UniProt Q60634); assay: as above
# [39] = target: Fragile X messenger ribonucleoprotein 1 (UniProt Q06787); assay: as above
# [40] = target: 10 kDa heat shock protein, mitochondrial (UniProt P61604); assay: cross-linking mass spectrometry
# [41] = target: Heat shock cognate 71 kDa protein (UniProt P11142); assay: cross-linking mass spectrometry
# [42] = target: Heat shock 70 kDa protein 1B (UniProt P0DMV9); assay: cross-link between two proteins; cross-linking mass spectrometry
# [43] = target: Syntaxin-8 (UniProt Q9UNK0); assay: cross-linking mass spectrometry
# [44] = target: Gamma-soluble NSF attachment protein (UniProt Q99747); assay: cross-link between two proteins; cross-linking mass spectrometry
# [45] = target: Fructose-bisphosphate aldolase A (UniProt P05064); assay: as above
# [46] = target: Gamma-aminobutyric acid receptor subunit beta-1 (UniProt P50571); assay: as above
# Chain of Glutamate dehydrogenase 1, mitochondrial, P00367 (P00367 whole entry): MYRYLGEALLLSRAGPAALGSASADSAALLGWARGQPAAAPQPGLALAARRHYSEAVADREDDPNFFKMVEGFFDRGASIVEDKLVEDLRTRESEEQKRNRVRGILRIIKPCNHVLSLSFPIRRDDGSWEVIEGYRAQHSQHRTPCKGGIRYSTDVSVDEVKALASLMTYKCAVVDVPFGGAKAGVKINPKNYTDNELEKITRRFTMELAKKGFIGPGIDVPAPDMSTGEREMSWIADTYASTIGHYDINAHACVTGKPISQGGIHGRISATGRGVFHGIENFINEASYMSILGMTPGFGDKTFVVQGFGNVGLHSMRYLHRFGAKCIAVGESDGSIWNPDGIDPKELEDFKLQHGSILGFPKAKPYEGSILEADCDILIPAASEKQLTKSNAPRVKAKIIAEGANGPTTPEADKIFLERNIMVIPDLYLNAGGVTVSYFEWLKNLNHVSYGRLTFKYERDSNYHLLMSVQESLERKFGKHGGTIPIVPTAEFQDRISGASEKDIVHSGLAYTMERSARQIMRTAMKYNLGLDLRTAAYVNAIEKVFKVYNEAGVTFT
substance,measurement,setting,value
"Cell adhesion molecule 2, Q8BLQ9",listed as a hit,[1],yes
"Phospholipid-transporting ATPase IA, P70704",listed as a hit,[2],yes
"Clathrin light chain A, O08585",listed as a hit,[3],yes
"Clathrin heavy chain 1, Q68FD5",listed as a hit,[4],yes
"WD repeat-containing protein 1, O75083",listed as a hit,[5],yes
"Complement C1q subcomponent subunit A, P98086",listed as a hit,[6],yes
"Holocytochrome c-type synthase, P53701",listed as a hit,[7],yes
"COX assembly mitochondrial protein homolog, Q7Z7K0",listed as a hit,[8],yes
"Nck-associated protein 1, P28660",listed as a hit,[9],yes
"Cytoplasmic dynein 1 light intermediate chain 2, Q6PDL0",listed as a hit,[10],yes
"Cytoplasmic dynein 1 light intermediate chain 1, Q8R1Q8",listed as a hit,[10],yes
"60 kDa heat shock protein, mitochondrial, P10809",listed as a hit,[11],yes
same,listed as a hit,[12],yes
same,listed as a hit,[13],yes
same,listed as a hit,[14],yes
"Glutamate dehydrogenase 1, mitochondrial, P00367",listed as a hit,[15],yes
same,listed as a hit,[16],yes
"Contactin-2, Q61330",listed as a hit,[17],yes
"Leucine-rich glioma-inactivated protein 1, Q9JIA1",listed as a hit,[17],yes
same,listed as a hit,[18],yes
"DnaJ homolog subfamily C member 5, P60904",listed as a hit,[19],yes
same,listed as a hit,[20],yes
"DnaJ homolog subfamily A member 1, P31689",listed as a hit,[21],yes
"Membrane-associated progesterone receptor component 2, O15173",listed as a hit,[22],yes
same,listed as a hit,[23],yes
"Dynactin subunit 1, O08788",listed as a hit,[24],yes
"Beta-centractin, Q8R5C5",listed as a hit,[24],yes
"Dynactin subunit 2, Q99KJ8",listed as a hit,[25],yes
"Dynamin-1, P39053",listed as a hit,[26],yes
"Protein bassoon, O88737",listed as a hit,[27],yes
same,listed as a hit,[28],yes
"EH domain-containing protein 3, Q9QXY6",listed as a hit,[29],yes
"ER membrane protein complex subunit 8, O70378",listed as a hit,[30],yes
"Thioredoxin domain-containing protein 5, Q8NBS9",listed as a hit,[31],yes
"Elongation factor 1-alpha 1, P10126",listed as a hit,[32],yes
"Intersectin-2, Q9NZM3",listed as a hit,[33],yes
"Erlin-2, Q8BFZ9",listed as a hit,[34],yes
"Eukaryotic translation initiation factor 2 subunit 1, Q6ZWX6",listed as a hit,[35],yes
"Eukaryotic translation initiation factor 3 subunit A, P23116",listed as a hit,[36],yes
"Syntaxin-7, O15400",listed as a hit,[37],yes
"Flotillin-1, O08917",listed as a hit,[38],yes
"RNA-binding protein FXR1, P51114",listed as a hit,[39],yes
"Peptidyl-prolyl cis-trans isomerase F, mitochondrial, P30405",listed as a hit,[40],yes
"BAG family molecular chaperone regulator 2, O95816",listed as a hit,[41],yes
same,listed as a hit,[42],yes
"Alpha-soluble NSF attachment protein, P54920",listed as a hit,[43],yes
same,listed as a hit,[44],yes
"Fructose-bisphosphate aldolase C, P05063",listed as a hit,[45],yes
"Gamma-aminobutyric acid receptor subunit gamma-2, P22723",listed as a hit,[46],yes
